In ChEMBL document CHEMBL3988442, “University of Dundee, Small-Polar-MMV Screening Library” (2021):
Several values for one entry are separate records, joined by “and”; a condition that tells them apart may be missing. Identical values can stand only once. Among all 34,000 compounds or so, about 290 (0.85%) showed an effect of 50% or more. Shown is part of a subset that was picked to be rich in strong results.

Test system: Plasmodium falciparum
Experiment: Plasmodium falciparum sporozoite viability assay
Format: functional, organism-based
Set-up: scale not given: in the data most compounds retested in dose-response had high values

Compound | Percent Effect [%] | Percent Effect (10 mM as filed; unlikely as a test dose)
Brc1cccc(-c2nnc(CNCCn3cccn3)o2)c1 | 2.399 | –
CSc1cc2c(cc1NC(=O)NCC1CCOC1)OCCO2 (stereo unspecified) | – | 105.7% and 100.9% and 97.86%
Cn1ccnc1C(=O)N[C@@H]1CN(Cc2ccoc2)[C@@H]2CCCO[C@@H]21.O=C(O)C(F)(F)F | 4.904 | –
CC(CCc1ccccc1)N1CCC(C(=O)Nc2cnccn2)CC1 (stereo unspecified) | -2.997 | –
CN(C)c1ncc(-c2cccc(F)c2)c(C2CNCCO2)n1.Cl (stereo unspecified) | 2.337 | –
Cc1cccc(NC(=O)c2cncc(C3CCNCC3)n2)n1 | 3.261 | –
COc1ccc(C2CNCCN2C(=O)c2cccc3ncccc23)cc1 (stereo unspecified) | 4.068 | –
O=C(C1=CCCC1)N1C[C@@H]2COC[C@]2(COc2ncccc2F)C1.O=C(O)C(F)(F)F | 10.29 | –
CC(C)c1ncc2c(n1)CN(Cc1nc(-c3cccs3)no1)CC2 | – | 13.28% and 7.226% and -0.3719%
CCn1cc(C(=O)N2CCOC(c3nc(-c4cccs4)no3)C2)cn1 (stereo unspecified) | – | 66.92% and 76% and 54.9%
Cn1ncc2c1CCCC2NCc1cnc(-c2ccccc2)nc1 (stereo unspecified) | 18.56 | –
CN(C)c1cc(N2CCN(c3ccccn3)CC2)ncn1 | -18.98 | –
Cc1oncc1C(=O)N1CC[C@H]2[C@@H]1CCC(=O)N2CC1CCOCC1 | 5.199 | –
C(=C\c1ccc(CN2CCCC2)cn1)/c1ccccc1 | – | 78.68% and 64.66%
CC(=O)Nc1cc(CCC2CCN(C(=O)c3ccccn3)CC2)ccn1 | – | 2.531% and -14.73% and -5.68%
CCN1CCN(CCCNc2ncccn2)CC1 | -11.01 | –
O=C(c1cc(Cl)c[nH]1)N(CCCO)Cc1cccnc1 | -9.649 | –
OCC1CCCN1c1cc(NCCc2ccsc2)ncn1 (stereo unspecified) | – | 86.32% and 73.55%
CNC(=O)c1ccc(C2CN(C(=O)COC)CCO2)nc1 (stereo unspecified) | -16.96 | –
Cc1cccc(NC2CCN(C(=O)Nc3cc(F)cc(F)c3)CC2)n1 | – | -0.7988% and 3.277% and 6.003%
Cc1ccc(OCCN(C)C(=O)CCCC(N)=O)c(C)c1 | -6.308 | –
Cc1cc(C(=O)N2CCCC(C)C2)ccc1NCc1nc(C(C)C)no1 (stereo unspecified) | – | 54.84% and 44.37% and 61.2%
COc1cccc2ccn(CC(=O)NCC(C)C)c12 | – | 1.134% and -1.268%

Compound | Percent Effect [%] | Percent Effect (10 mM as filed; unlikely as a test dose)
COc1cc(CCC(=O)NC(C)C(=O)O)ccc1OCC(F)(F)F (stereo unspecified) | -11.4 | –
Cc1ccc(CN(C)C(=O)CNC(=O)N2CCc3ccccc3C2)o1 | 1.19 | –
CC(C)(C)n1ncc2c1CCCC2NCc1ccc2ncccc2c1 (stereo unspecified) | – | 67.83% and 75.52%
CCn1c(C)nc2cc(NC(=O)C3CN(C(C)=O)C3)ccc21 | -0.5895 | –
Cn1ncc2c1CCCC2NCc1cccnc1 (stereo unspecified) | 6.267 | –
Cn1cc(CCC(=O)NS(=O)(=O)N2CCCc3ccccc32)cn1 | – | 95.69% and 93.95% and 93.94%
O=C(Nc1ccccc1OCCc1ccccn1)N1CCOCC(O)C1 (stereo unspecified) | 6.804 | –
Cc1cc(C)n(CC2CCCCN2CC(=O)NC2CCOCC2)n1 (stereo unspecified) | 14.15 | –
Cc1ccc(CNC2CCCc3c2cnn3Cc2ccccc2)s1.Cl (stereo unspecified) | -20.07 | –
O=C1NC(=O)c2c3c(nc(O)c21)CCCC3 | – | -19.04% and -16.96% and 3.732%
Cc1cc(Cc2cccc(C(F)(F)F)c2)cc(C2CCCNC2)n1 (stereo unspecified) | 4.537 | –
Cc1cn2c(n1)C(CNCC1=Cc3ccccc3OC1)CCC2 (stereo unspecified) | – | 102.3% and 118.3% and 103.2%
Cc1cccc(NC(=O)c2[nH]nc(C(C)C)c2Br)n1 | – | 102.6% and 98.53% and 104.2%
Cc1cc(C)n(CC2CN(Cc3ccccn3)CCO2)n1 (stereo unspecified) | 1.241 | –
O=C(O)c1ccccc1-c1ccc(CN2CCOCC2)cn1 | 6.918 | –
COCCc1noc(CN2CCCC2Cn2nc(C)nc2C)n1 (stereo unspecified) | 16.37 | –
Oc1nnc(-c2cccs2)c2sc(N3CCCCC3)nc12 | – | 6.59% and -1.953%
Cc1n[nH]c(C2CN(C(=O)c3cc4c(s3)CCCC4)CCO2)n1 (stereo unspecified) | – | 11.47% and -8.902% and 7.352%
CC(=O)N1CCC(c2ccnc(Nc3ccc(C)cn3)n2)C1 (stereo unspecified) | – | -6.604% and -1.275% and 4.318%
CC(C)NC(=O)C1CN(C(=O)Nc2ccc(F)cc2)CC12CCOCC2 (stereo unspecified) | -6.778 | –
CC(C)n1cnc(-c2nc(C(=O)NC3CC3)c3ccccn23)c1 | 6.582 | –
CNC(=O)CN1CCCC12CCN(C(=O)c1ccccc1F)CC2.O=C(O)C(F)(F)F | -2.189 | –
COCCNC(=O)Nc1cc2c(cc1SC)OCCO2 | – | 98.06% and 101.8% and 101.9%

Compound | Percent Effect [%] | Percent Effect (10 mM as filed; unlikely as a test dose)
COc1ccc(NC(=O)c2cnc(C3CCN(C)CC3)nc2C)cc1 | -1.219 | –
Cc1ccc(-c2ccc(C3CNCCO3)nc2)cc1.Cl (stereo unspecified) | – | 90.92% and 91.35% and 89.87%
CCNC(=O)NCCc1csc(N2CCCC2)n1 | -15.2 | –
CC(C)NC(=O)C1CCN(c2nc3nc[nH]c(=O)c3s2)CC1 | 4.304 | –
CCn1ncc2c1CCCC2NCc1csc(COC)n1 (stereo unspecified) | – | -19.65% and -19.45%
CC(C)Oc1ccc2c(NC(=O)[C@H](C)O)nn(CC(F)(F)F)c2c1 | – | -22.23% and -11.46%
Cc1n[nH]c(C2CN(C(=O)c3cc4c(s3)CCC4)CCO2)n1 (stereo unspecified) | – | -3.516% and -12.52% and -10.81%
Cl.Cn1ncc2c1CCCC2NCc1cccc(F)c1 (stereo unspecified) | -6.761 | –
O=C(NCCc1ccccn1)Nc1cc(C(F)(F)F)c[nH]c1=O | 1.519 | –
Cc1ccc(S(=O)(=O)NC(=O)c2c(C)noc2C(C)C)cc1C | -15.45 | –
Cc1cccc(NC(=O)[C@@H]2CCCN2Cc2ccc(C#N)cc2F)n1 | -15.69 | –
Cc1nc(CN2CCOC(Cn3cncn3)C2)nc2ccccc12 (stereo unspecified) | – | 1.85% and -1.802% and -10.11%
O=C(Cc1ccc2c(c1)CCO2)N1CCCC(n2cccn2)C1 (stereo unspecified) | – | -20.29% and -14.82% and -23.46%
CNc1nc2c(s1)C(=O)CN(C(=O)[C@@H](N)Cc1cccc(OC)c1)C2 | -10.92 | –
Cc1cccc(-c2noc(CN3CCOCC3C)n2)c1 (stereo unspecified) | 5.079 | –
O=C(O)CC(O)(CC(=O)O)C(=O)O.OC1CCN(Cc2ccnc(-c3cccnc3)n2)CC1 | -11.33 | –
CCCNC(=O)c1ncn2c1CN(CC(C)C)S(=O)(=O)c1ccccc1-2 | 20.71 | –
O=C(c1ccc(C2CCCO2)s1)N1CCOCC1 (stereo unspecified) | – | -24.05% and -11.59%
Cc1ccc(-c2nc(CN3CCc4cnc(C)nc4C3)no2)cc1 | 16.875 | –
c1csc(-c2nc(CN3CCOC(Cn4cccn4)C3)cs2)c1 (stereo unspecified) | 3.015 | –
COc1cc(CCC(=O)N2CCC(c3cc4ncc(C)nc4[nH]3)C2)on1 (stereo unspecified) | 3.144 | –
Cn1cnc2c1CCN(Cc1csc(-c3ccsc3)n1)C2 | – | 58.75% and 42.56% and 36.07%
CC(=O)NC1CCCN(C(=O)Nc2cnc3c(cnn3C(C)C)c2)C1 (stereo unspecified) | -3.926 | –

Compound | Percent Effect [%] | Percent Effect (10 mM as filed; unlikely as a test dose)
Cn1ccc(C(=O)NCc2cccc(CN3CCCC3)c2)cc1=O | 11.38 | –
COc1cccc(-n2cc(CN(C)C(=O)c3cnc(O)cn3)cn2)c1 | – | 70.55% and 77.42%
CN(C)c1ncc(-c2cncnc2)c(C2CNCCO2)n1.Cl (stereo unspecified) | -2.536 | –
O=C(c1cccnc1)N1Cc2ccccc2OCC1Cn1ccnc1 (stereo unspecified) | -1.384 | –
CCn1c(C)cc(C(=O)N2CCc3nnc(N)cc3C2)c1C | – | -3.903% and -4.783% and -13.87%
O=C(Cc1ccc2c(c1)OCCO2)N1CCCC(n2cccn2)C1 (stereo unspecified) | – | 49.54% and 51.7% and 51.33%
CC(=O)N1CC[C@H]2OCC[C@@]2(C(=O)NCCc2ccccn2)C1.O=C(O)C(F)(F)F | -10.77 | –
O=C(NCCCO)c1cnc(-c2ccccc2)nc1O | -8.71 | –
COc1ccc(NC(=O)NC(C)c2nc[nH]n2)cc1 (stereo unspecified) | – | -24.45% and -7.709% and -11.14%
CC(C)(C)n1ncc2c1CCCC2NCc1ccsc1 (stereo unspecified) | – | 82.25% and 82.56%
Cn1c(-c2cc3n(n2)CCCN(CC(=O)O)C3)nc2ccccc21 | – | 91.97% and 88.48%
CCCc1cc(CNC(=O)C2CCOc3ccccc3C2)on1 (stereo unspecified) | 10.71 | –
Cc1ccc(CN2CC[C@@H]3[C@@H](CO[C@H]3CN3CCN(C)CC3)C2)s1.O=C(O)C(F)(F)F.O=C(O)C(F)(F)F.O=C(O)C(F)(F)F | 10.79 | –
CC(=O)Nc1nc(C(=O)N2CCCC(c3cc(C)[nH]n3)C2)cs1 (stereo unspecified) | 3.993 | –
CCc1n[nH]c(C(=O)NCCn2ccnc2C)c1C | – | -3953% and -3827%
COc1ccc(C(=O)N(C)Cc2c(C)noc2C)cn1 | 8.528 | –
CC(=O)N1CCCC1c1ccc(C(=O)N2CCOCC2)s1 (stereo unspecified) | 9.227 | –
Cc1cc(Nc2ccccn2)nc(C2CCCN(CCO)C2)n1.O=CO (stereo unspecified) | 9.991 | –
CCc1ncnc2c1CCN(CCOC)CC2.O=C(O)C(F)(F)F | 8.757 | –
Cl.c1ccc(-c2cc(CNCCCC3CCOC3)c3nnnn3c2)cc1 (stereo unspecified) | -4.775 | –
CN(CCc1ccccc1)Cc1c(C2CCNCC2)[nH]c2ncccc12.Cl | -0.2567 | –
Cc1cccc(NC(=O)c2nn(C3CCS(=O)(=O)C3)c3c2CCCC3)n1 (stereo unspecified) | – | 27.72% and 25.15%
